From the supplement of paper PMC10849652
The full data set covers some 7,900 targets. This sample favours those with a hit. About 0.6% of all pairs of compound and target were hits.

compound: CNc1nc(-c2ccc3c(N)n[nH]c3c2)cc(N2C[C@@H](C(=O)NC3CCCCC3)CC[C@H]2C)n1; test: log2 fold change, soluble protein after heating vs DMSO (PISA); higher = thermal stabilisation; K562 cells, 10 uM, 30 min; active = over 0.2 and 3.5 SD of the protein, either way, in both replicates (recomputed)
Method in brief: (§1)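 K562 cells (2×10^6 cells/mL) were treated with 10 μM compound for 30 min, and aliquots were heated for 3 min over 48°C-58°C. Pooled aliquots were extracted in PBS with 0.5% NP-40 at 4°C, and the supernatant after 21,000xg for 90 min was measured by TMTpro 16plex LC-MS/MS with channel sums equalised. Reported thermal stability, relative to control samples and from duplicates, is a log2 fold change.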

UniProt Q49A26, sequence (Q49A26 whole entry, looked up): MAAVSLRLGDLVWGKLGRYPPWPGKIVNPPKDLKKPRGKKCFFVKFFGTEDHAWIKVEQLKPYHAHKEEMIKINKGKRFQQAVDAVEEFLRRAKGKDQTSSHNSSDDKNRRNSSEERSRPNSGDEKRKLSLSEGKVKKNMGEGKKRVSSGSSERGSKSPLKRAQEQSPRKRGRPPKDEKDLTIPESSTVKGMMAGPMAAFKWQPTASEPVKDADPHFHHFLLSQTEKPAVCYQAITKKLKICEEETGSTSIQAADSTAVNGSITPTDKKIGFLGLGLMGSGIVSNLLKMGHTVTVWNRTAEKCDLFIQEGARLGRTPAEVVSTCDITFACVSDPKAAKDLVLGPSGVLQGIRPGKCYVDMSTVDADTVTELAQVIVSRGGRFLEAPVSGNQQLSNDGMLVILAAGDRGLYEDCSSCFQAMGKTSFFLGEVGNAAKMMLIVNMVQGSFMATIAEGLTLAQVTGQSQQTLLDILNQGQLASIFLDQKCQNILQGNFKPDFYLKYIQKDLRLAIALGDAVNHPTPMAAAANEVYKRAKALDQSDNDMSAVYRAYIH
UniProt P22570, sequence (P22570 whole entry, looked up): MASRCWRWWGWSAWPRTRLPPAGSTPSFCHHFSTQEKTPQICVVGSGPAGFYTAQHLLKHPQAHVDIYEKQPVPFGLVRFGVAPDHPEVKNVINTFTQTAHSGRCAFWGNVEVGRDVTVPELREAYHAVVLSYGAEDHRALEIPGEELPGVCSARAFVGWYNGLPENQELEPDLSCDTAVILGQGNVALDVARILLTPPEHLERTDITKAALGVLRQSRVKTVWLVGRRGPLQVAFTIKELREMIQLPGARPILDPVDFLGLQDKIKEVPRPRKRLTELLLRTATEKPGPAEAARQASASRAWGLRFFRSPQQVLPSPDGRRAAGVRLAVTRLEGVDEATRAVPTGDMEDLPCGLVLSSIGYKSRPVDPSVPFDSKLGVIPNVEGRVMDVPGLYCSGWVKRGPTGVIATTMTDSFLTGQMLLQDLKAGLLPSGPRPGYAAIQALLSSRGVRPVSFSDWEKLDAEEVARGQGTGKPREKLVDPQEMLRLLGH
UniProt P23327, sequence (P23327 whole entry, looked up): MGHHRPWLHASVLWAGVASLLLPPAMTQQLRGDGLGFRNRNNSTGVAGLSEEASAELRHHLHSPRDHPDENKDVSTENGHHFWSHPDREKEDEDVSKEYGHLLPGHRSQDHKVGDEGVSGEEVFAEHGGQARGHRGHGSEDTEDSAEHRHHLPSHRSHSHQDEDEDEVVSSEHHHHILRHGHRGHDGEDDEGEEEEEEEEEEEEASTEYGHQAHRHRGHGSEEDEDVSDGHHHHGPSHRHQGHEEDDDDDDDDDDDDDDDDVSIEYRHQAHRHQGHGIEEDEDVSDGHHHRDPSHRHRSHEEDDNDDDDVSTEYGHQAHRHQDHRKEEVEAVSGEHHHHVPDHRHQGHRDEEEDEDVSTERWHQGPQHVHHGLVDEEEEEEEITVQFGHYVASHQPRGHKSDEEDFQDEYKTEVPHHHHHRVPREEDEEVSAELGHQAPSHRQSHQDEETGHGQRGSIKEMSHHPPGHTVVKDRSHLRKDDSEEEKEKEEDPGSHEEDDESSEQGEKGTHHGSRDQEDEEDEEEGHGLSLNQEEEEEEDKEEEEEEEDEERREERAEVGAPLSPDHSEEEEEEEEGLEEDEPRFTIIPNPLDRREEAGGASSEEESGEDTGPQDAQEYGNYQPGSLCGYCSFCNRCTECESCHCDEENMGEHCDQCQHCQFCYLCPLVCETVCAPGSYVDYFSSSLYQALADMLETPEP
UniProt P07686, sequence (P07686 whole entry, looked up): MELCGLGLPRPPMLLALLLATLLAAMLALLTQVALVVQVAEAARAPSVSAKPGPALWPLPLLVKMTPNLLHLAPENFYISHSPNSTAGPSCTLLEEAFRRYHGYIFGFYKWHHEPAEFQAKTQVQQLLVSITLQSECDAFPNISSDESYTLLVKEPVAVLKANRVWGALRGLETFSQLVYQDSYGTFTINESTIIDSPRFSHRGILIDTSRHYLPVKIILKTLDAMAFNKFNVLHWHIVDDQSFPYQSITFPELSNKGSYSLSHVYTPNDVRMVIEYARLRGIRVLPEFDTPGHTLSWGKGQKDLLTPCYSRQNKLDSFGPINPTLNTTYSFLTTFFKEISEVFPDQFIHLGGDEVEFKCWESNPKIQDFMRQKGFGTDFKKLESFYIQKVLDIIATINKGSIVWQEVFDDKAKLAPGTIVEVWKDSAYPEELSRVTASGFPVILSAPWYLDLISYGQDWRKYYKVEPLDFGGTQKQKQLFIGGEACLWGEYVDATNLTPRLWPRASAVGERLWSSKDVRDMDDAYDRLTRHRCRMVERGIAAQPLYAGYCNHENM
UniProt Q9NZC3, sequence (Q9NZC3 whole entry, looked up): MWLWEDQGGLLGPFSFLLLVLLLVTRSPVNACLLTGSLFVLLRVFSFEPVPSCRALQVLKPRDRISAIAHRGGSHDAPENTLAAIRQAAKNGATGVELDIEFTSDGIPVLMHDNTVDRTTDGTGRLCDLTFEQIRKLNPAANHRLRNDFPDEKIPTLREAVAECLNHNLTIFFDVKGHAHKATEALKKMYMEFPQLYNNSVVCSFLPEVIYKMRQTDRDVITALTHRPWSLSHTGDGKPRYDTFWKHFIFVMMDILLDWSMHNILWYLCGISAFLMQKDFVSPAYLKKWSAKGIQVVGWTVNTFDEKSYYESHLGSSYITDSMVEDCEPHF
UniProt Q92917, sequence (Q92917 whole entry, looked up): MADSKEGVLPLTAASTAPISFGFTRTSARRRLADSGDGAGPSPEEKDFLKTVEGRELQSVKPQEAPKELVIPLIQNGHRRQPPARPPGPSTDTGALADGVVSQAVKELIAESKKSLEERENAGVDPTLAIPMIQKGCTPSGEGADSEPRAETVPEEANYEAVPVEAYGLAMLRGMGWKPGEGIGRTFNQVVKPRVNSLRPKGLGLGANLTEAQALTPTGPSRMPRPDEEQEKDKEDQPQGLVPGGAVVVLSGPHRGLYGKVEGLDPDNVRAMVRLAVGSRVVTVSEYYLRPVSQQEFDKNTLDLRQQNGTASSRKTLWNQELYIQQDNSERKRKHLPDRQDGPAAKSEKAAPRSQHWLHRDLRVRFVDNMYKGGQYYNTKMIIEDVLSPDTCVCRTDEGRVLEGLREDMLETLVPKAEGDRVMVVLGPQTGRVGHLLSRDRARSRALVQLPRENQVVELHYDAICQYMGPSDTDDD
UniProt Q00688, sequence (Q00688 whole entry, looked up): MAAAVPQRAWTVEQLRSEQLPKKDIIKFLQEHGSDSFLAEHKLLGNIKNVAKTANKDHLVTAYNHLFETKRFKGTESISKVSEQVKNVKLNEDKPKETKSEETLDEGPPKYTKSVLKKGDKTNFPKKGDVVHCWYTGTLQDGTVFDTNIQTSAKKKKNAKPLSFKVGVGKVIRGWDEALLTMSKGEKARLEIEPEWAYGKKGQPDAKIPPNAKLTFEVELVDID
UniProt Q01628, sequence (Q01628 whole entry, looked up): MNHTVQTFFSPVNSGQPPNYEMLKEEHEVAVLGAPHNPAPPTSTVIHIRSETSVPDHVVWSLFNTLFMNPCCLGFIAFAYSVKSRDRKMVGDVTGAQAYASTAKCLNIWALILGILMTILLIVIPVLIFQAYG
UniProt P54803, sequence (P54803 whole entry, looked up): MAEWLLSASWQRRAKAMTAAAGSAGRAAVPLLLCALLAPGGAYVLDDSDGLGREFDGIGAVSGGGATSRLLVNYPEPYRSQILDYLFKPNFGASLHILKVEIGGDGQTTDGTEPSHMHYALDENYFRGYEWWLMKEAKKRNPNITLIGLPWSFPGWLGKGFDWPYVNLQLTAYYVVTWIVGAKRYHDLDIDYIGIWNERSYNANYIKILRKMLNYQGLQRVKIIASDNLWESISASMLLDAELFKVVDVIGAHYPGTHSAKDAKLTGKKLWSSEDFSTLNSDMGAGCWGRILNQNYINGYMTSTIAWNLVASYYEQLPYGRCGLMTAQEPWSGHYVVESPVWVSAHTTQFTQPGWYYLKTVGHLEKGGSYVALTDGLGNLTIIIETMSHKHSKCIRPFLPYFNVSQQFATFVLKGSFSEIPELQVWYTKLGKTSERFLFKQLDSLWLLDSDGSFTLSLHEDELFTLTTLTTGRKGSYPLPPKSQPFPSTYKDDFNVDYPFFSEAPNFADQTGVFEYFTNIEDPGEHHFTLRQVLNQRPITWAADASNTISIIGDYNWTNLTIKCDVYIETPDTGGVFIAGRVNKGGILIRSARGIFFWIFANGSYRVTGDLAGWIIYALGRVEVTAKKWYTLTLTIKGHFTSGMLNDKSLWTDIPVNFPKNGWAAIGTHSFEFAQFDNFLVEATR
UniProt Q00403, sequence (Q00403 whole entry, looked up): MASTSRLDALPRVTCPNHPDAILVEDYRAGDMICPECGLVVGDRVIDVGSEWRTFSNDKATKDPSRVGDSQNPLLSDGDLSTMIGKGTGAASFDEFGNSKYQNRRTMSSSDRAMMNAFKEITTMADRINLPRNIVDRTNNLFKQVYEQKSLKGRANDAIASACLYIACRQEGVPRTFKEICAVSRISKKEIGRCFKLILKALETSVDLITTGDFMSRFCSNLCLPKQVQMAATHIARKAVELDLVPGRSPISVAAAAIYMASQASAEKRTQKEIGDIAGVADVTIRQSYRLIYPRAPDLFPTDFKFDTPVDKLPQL
UniProt O00458, sequence (O00458 whole entry, looked up): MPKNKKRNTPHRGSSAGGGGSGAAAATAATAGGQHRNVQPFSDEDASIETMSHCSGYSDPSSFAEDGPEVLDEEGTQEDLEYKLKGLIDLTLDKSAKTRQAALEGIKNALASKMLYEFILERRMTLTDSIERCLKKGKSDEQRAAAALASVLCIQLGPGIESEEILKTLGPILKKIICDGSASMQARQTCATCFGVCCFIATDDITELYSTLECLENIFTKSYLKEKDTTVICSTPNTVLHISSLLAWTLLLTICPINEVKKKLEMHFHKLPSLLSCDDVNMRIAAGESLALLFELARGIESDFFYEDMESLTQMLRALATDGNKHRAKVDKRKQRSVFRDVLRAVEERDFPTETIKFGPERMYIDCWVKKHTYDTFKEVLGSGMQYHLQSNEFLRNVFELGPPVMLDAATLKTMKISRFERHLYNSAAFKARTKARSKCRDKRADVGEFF

log2 fold change, inactive:
FKBP3 (UniProt Q00688) 0.01
GDE1 (UniProt Q9NZC3) 0.01
HRC (UniProt P23327) -0.057
HEXB (UniProt P07686) -0.033
GYS1 (UniProt P13807) 0.193
FDXR isoform 7 (UniProt P22570) 0.034
GTF2B (UniProt Q00403) 0.026
GLYR1 (UniProt Q49A26) 0.04
GPKOW (UniProt Q92917) 0.069
IFITM3 (UniProt Q01628) 0.03
GALC (UniProt P54803) -0.015

compound: COC(=O)N[C@@H](C)CNc1nccc(-c2cn(C(C)C)nc2-c2cc(Cl)cc(NS(C)(=O)=O)c2F)n1 [encorafenib]; test: as above
Method in brief: as §1

log2 fold change, inactive:
FHOD1 (UniProt Q9Y613) 0.187
GLB1 (UniProt P16278) 0.003
HDGFL2 (UniProt Q7Z4V5) -0.016
FYB1 isoform 3 (UniProt O15117) 0.074
GSTT1 (UniProt P30711) 0.023
HEXA (UniProt P06865) 0.003
GLUL (UniProt P15104) -0.02
HS1BP3 (UniProt Q53T59) 0.037
ICMT (UniProt O60725) -0.144
HNRNPH2 (UniProt P55795) 0.02
GGA2 (UniProt Q9UJY4) 0.068
GBA2 (UniProt Q9HCG7) 0.084
HK2 (UniProt P52789) 0.026
GMEB2 (UniProt Q9UKD1) -0.007
IFRD1 (UniProt O00458) 0.038
GAK (UniProt O14976) -0.17
HDAC7 isoform 5 (UniProt Q8WUI4) -0.016
HNRNPUL1 (UniProt Q9BUJ2) 0.063
HSD17B12 (UniProt Q53GQ0) 0.027
GBF1 (UniProt Q92538) 0.104
HSPA8 (UniProt E9PN89) 0.023
GOLGB1 isoform 2 (UniProt Q14789) -0.04
GLRX3 (UniProt O76003) 0.029
HMGN1 (UniProt P05114) -0.01
FKBP3 (UniProt Q00688) 0.012
GDE1 (UniProt Q9NZC3) -0.017
HRC (UniProt P23327) -0.066
HEXB (UniProt P07686) 0.01
GYS1 (UniProt P13807) 0.176
FDXR isoform 7 (UniProt P22570) -0.034
GTF2B (UniProt Q00403) 0.023
GLYR1 (UniProt Q49A26) -0.044
GPKOW (UniProt Q92917) 0.034
IFITM3 (UniProt Q01628) 0.1
GALC (UniProt P54803) 0.024

compound: COC(=O)[C@H](CCSC)NC(=O)C1=C(C=C(C=C1)NC[C@H](CS)N)C2=CC=CC=C2; test: as above
Method in brief: as §1

log2 fold change, inactive:
FHOD1 (UniProt Q9Y613) 0.049
GLB1 (UniProt P16278) 0.036
HDGFL2 (UniProt Q7Z4V5) 0.036
FYB1 isoform 3 (UniProt O15117) -0.01
GSTT1 (UniProt P30711) -0.062
HEXA (UniProt P06865) 0.016
GLUL (UniProt P15104) 0.038
HS1BP3 (UniProt Q53T59) -0.175
ICMT (UniProt O60725) 0.062
HNRNPH2 (UniProt P55795) -0.068
GGA2 (UniProt Q9UJY4) 0.122
GBA2 (UniProt Q9HCG7) 0.071
HK2 (UniProt P52789) -0.005
GMEB2 (UniProt Q9UKD1) 0.008
IFRD1 (UniProt O00458) 0.006
GAK (UniProt O14976) -0.266
HDAC7 isoform 5 (UniProt Q8WUI4) 0.012
HNRNPUL1 (UniProt Q9BUJ2) -0.011
HSD17B12 (UniProt Q53GQ0) 0.013
GBF1 (UniProt Q92538) -0.015
HSPA8 (UniProt E9PN89) -0.036
GOLGB1 isoform 2 (UniProt Q14789) 0.003
GLRX3 (UniProt O76003) -0.03
HMGN1 (UniProt P05114) 0.011
FKBP3 (UniProt Q00688) 0.033
GDE1 (UniProt Q9NZC3) 0.024
HRC (UniProt P23327) 0.043
HEXB (UniProt P07686) -0.001
GYS1 (UniProt P13807) -0.047
FDXR isoform 7 (UniProt P22570) -0.023
GTF2B (UniProt Q00403) -0.01
GLYR1 (UniProt Q49A26) -0.033
GPKOW (UniProt Q92917) -0.032
IFITM3 (UniProt Q01628) 0.008
GALC (UniProt P54803) -0.005
